TexasRed fluor = Texas Red fluorescence interference in TRb-SRC2 counter-screen | AID 1479 | Potency, µM (titrated, usually from 106 µM), inactives show at the highest dose fluorescence change, negative = quenching | hit rate 0.29% among 280,000 | TRb/SRC2 Texas Red total fluorescence interference; active = well fitted curve in either direction with a large enough effect; inconclusive = small, poorly fitted or top-dose-only effect; note: potency is the fitted concentration of half-maximal effect
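Human TRb ligand-binding domain at 0.6 uM with 20 nM Texas Red SRC2 peptide in Tris buffer containing 1 uM T3 and 5% DMSO, incubated with compound 5 h at ambient temperature. Total fluorescence (555/632 nm) calculated as parallel + 2 × perpendicular.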
Tau fibril ThT = blocks human tau fibril formation measured by thioflavin T | hit rate 2.1% among 270,000 | recombinant tau K18 P301L, heparin-induced fibrillization, ThT fluorescence | Potency, µM (doses to about 57.4 µM), inactives show at the top dose activity, negative = inhibition, usual class: inhibitors; note: potency is the fitted concentration of half-maximal effect; nearly all actives have a fitted effect of over 55% in size
Target sequence (P10636 561-689 P618L limits assumed): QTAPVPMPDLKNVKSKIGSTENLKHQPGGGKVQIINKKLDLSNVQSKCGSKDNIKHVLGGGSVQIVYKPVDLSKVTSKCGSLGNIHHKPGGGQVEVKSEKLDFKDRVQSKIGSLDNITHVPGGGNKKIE
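K18 P301L tau (15 uM + 0.24 uM Alexa 594-tagged), heparin 20 uM, NaOAc pH 7, 6 h 37 C; ThT 30 uM, 1 h RT, ex 450/em 510 nm.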
PNC assembly inh = inhibitors of perinucleolar compartment assembly. PC3M PTB-GFP, PNC prevalence imaging, 16 h; hits give low values. activity change (PNC), negative = inhibition, % at 10 µM. hit rate 3.1% among 140,000;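 active = readout at or below -70, meaning at least 70% loss of cells showing the perinucleolar compartment, a nuclear body marking cancer cells; inconclusive = readout between -30 and a set limit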;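 note: plate controls were DMSO wells for no effect and camptothecin positive control wells for full effect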
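Read-out is percentage of cells bearing a perinucleolar compartment, from automated 20x imaging of fixed, Hoechst-stained PC3M PTB-GFP cells. Cells were seeded 4 h, then exposed 16 h to compound (23 nl of library stock) in duplicate plates.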
TRb SRC2 PPI = disrupts binding of human TR beta to SRC2; P10828; TRbeta-SRC2 peptide binding, fluorescence polarization; receptor liganded with 1 µM T3; Potency, µM (series often up to 106 µM), without a hit: at the highest dose activity change, negative = inhibition, actives largely listed as inhibitors; hit rate 0.065% among 280,000;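 note: potency is the fitted concentration of half-maximal effect; plate controls were bound peptide for no effect and peptide without receptor for full effect; nearly all actives have a fitted effect of over 50% in size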
Target sequence (P10828 whole entry, looked up): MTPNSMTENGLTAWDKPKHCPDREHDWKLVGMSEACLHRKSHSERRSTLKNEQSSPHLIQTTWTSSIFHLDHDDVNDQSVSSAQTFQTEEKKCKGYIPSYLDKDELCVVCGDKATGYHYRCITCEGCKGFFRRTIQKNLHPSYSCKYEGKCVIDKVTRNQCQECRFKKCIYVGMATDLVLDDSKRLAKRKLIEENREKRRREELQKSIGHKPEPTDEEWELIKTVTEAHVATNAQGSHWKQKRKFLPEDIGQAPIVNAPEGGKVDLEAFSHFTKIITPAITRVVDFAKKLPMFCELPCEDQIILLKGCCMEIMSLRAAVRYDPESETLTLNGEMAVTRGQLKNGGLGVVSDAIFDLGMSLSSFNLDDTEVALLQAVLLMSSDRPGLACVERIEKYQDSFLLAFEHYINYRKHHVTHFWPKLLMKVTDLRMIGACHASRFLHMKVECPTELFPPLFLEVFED
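TRb LBD 0.6 uM + Texas Red SRC2 peptide 20 nM, 1 uM T3, Tris buffer w/ 5% DMSO; compound pinned, 5 h RT; FP read ex 555/em 632; normalized to unbound and bound controls.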
Tau fluor counter = counter-screen for tau fibril formation inhibitors. hit rate 0.93% among 280,000. tau K18 P301L Alexa594 fluorescence, heparin fibrillization. Potency, µM (highest dose often 57.7 µM), for the others: at the highest dose activity change, negative = decrease; note: potency is the fitted concentration of half-maximal effect; nearly all actives have a fitted effect of over 55% in size
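Human tau K18 P301L (15 uM unlabeled, 0.24 uM Alexa 594-labeled) in 100 mM sodium acetate pH 7 with 20 uM heparin, 6 hr at 37 C. ThT 30 uM added, 1 hr ambient; Alexa 594 FP and total fluorescence read at 555/632 nm.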
Tau fibril FP = inhibitors of human tau fibril formation. P10636. K18 P301L tau heparin fibrillization, Alexa594 FP, 6 h. Potency, µM (highest dose often 57.7 µM), inactives show at the highest dose activity, negative = inhibition, most hits filed as inhibitors. hit rate 0.39% among 280,000. AID 1468; note: potency is the fitted concentration of half-maximal effect; nearly all actives have a fitted effect of over 55% in size
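Quantitative HTS format: compounds meet 15 uM recombinant K18 P301L tau and Alexa 594-tau tracer in 100 mM sodium acetate pH 7; 20 uM heparin triggers fibrillization at 37 C over 6 hr; FP gives the signal.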
* = called active by the depositor; ? = inconclusive; nt = not tested or not shown; [ ] = another dose, or the depositor's remark. Shown are actives, neighbours in structure and some others; about 4.6% of the full set was active somewhere. Unless noted, calls come from the whole dose curve; as a rule, active = well fitted curve in the direction sought with a large enough effect; inconclusive = small, poorly fitted or top-dose-only effect, or another doubt; inactive = no such curve, though single readings can be large; an effect the other way counts as inactive or inconclusive. Unless noted, % is set by controls: 0 for no effect and ±100 for the full control effect.

SMILES	TexasRed fluor	Tau fibril ThT	PNC assembly inh	TRb SRC2 PPI	Tau fluor counter	Tau fibril FP
O=c1c2ccccc2nnn1CSc1nnc(C2COc3ccccc3O2)n1-c1ccccc1 (stereo not given)	1%	-8%	-7	0%	-9%	4%
CC(=O)Nc1cc(C(=O)NCc2ccco2)ccc1Sc1ccc(Cl)cc1	0%	-3%	-103*	5%	0%	4%
CC1(C)CC(NC(=O)c2coc(=O)c(Br)c2)CC(C)(C)N1	-3%	-12%	-100*	-12%	-3%	-2%
CC[n+]1ccc(C[n+]2ccccc2)c2ccccc21	-1%	?	-82*	2%	-14%	?
O=C(CCN1C(=O)/C(=C/C=C/c2ccccc2)SC1=S)Nc1cccnc1	2%	?	-108*	0%	-5%	-1%
O=C(O)COn1c(-c2ccc(Cl)cc2)nc2ccc(Cl)cc21	0%	8%	nt	3%	5%	1%
COc1ccc(C2CCCN2C(=S)Nc2cccc(Cl)c2)cc1OC (stereo not given)	-1%	-8%	nt	5%	-24%	-8%
COC(=O)C1=C(C(=O)OC)C(c2cc(Br)ccc2O)c2sc(=O)[nH]c2S1 (stereo not given)	-1%	28µM*	0	-14%	?	-13%
C=CCn1c(C)cc(C(=O)CSc2nc3ccccc3o2)c1C	3%	?	?	-22%	-28%	-6%
CCN(CC)c1ccc(/C=C2/C(=O)ON=C2C)cc1	-13%	8.9µM*	6	8%	-28%	-6%
CCC(C)(C)n1nnnc1CN1CCC(NC(=O)c2ccccc2C)CC1	-2%	0%	-100*	-6%	0%	-13%
O=C(Nc1ccc2nc(SCCOc3ccccc3Cl)sc2c1)c1cccs1	9%	12%	nt	7%	?	10µM*
N/C(Cc1nc(-c2ccc(F)cc2)cs1)=N\O	0%	-9%	nt	9%	-7%	-6%
CC(C)c1ccc(C2=NC(c3ccncc3)=Nc3ccc(F)cc3N2)cc1	1%	?	nt	-6%	?	10%
CN1/C(=N\O)c2cccc3cccc1c23	0%	?	-21	-27%	-27%	-13%
Cn1c(N)c(C(=O)COC(=O)c2ccnc3ccccc23)c(=O)n(C)c1=O	-1%	0%	-85*	6%	-6%	-10%
CCCN(CCC)C(=O)c1cc([N+](=O)[O-])cc2c1-c1ccc([N+](=O)[O-])cc1C2=C(C#N)C#N	-1%	32µM*	nt	-1%	?	?
COC(=O)c1[nH]c(=O)c2ccccc2c1O	-2%	-12%	-26	-4%	-7%	-5%
COc1ccccc1N1CCN(C2CCN(C3CCC(c4ccccc4)CC3)CC2)CC1 (stereo not given)	1%	-18%	nt	3%	-9%	-10%
N#Cc1cc(Oc2cccnc2)c(Oc2cccnc2)cc1C#N	-2%	-15%	-111*	-8%	-5%	5%
CCOc1ccccc1NC(=O)CSc1nnc(-c2cnccn2)n1C	2%	-4%	28	-17%	1%	3%
Cc1nnc2n1NC(c1ccc(Cl)cc1)C(C(=O)N1CCC(C)CC1)S2 (stereo not given)	-2%	-7%	-112*	1%	-1%	-3%
CC(=O)Nc1ccc2cc3ccc(NC(C)=O)cc3nc2c1	-11%	7.9µM*	nt	-4%	?	0%
N#CCCN1CCN(C(=S)c2ccc(-c3ccc(Cl)cc3)o2)CC1	-3%	20µM*	?	-2%	-23%	5%
COc1cc(OC)c(NC(=O)N2CC=C(c3c[nH]c4ccccc34)CC2)cc1Cl	-2%	?	nt	3%	7.9µM*[quencher]	?
SMILES	TexasRed fluor	Tau fibril ThT	PNC assembly inh	TRb SRC2 PPI	Tau fluor counter	Tau fibril FP
COc1ccc(NC(=S)NC(NC(=O)/C=C/c2ccccc2)C(Cl)(Cl)Cl)cc1 (stereo not given)	-1%	2%	69	4%	-26%	-8%
O=C(CNc1ccccc1C(=O)O)c1ccccc1	0%	nt	nt	-5%	-6%	-5%
COc1ccccc1-n1c(=O)c2c3c(sc2n(Cc2ccccc2F)c1=O)CN(C(C)=O)CC3	0%	0%	nt	11%	3%	0%
Cc1ccc(/C=C/C(=O)c2ccccc(=O)c2O)c(C)c1	0%	?	?	-12%	-10%	-4%
CCCCCCCNC1=CC(=O)CC(c2ccccc2)C1 (stereo not given)	-10%	-15%	25	5%	-8%	11%
COc1ccc(CCNS(=O)(=O)c2ccc(C3CNC(=O)C3)cc2)cc1OC (stereo not given)	0%	-4%	-119*	-24%	2%	7%
Nc1cc2nc3ccccc3oc-2cc1=O	8%	7.1µM*	nt	-11%	?	11µM*
CC1C/C(=N\NC(=O)c2cccnc2)CC(C)(C)C1 (stereo not given)	-1%	-5%	nt	4%	0%	-2%
Cc1nc2ccc(NC(=O)c3ccc(S(=O)(=O)N4CCOCC4)cc3)cc2s1	1%	2%	-2	-17%	-5%	-5%
Cc1cc(N2CCCC2)n2nc(C)nc2n1	0%	1%	-84*	4%	-3%	-4%
COc1ccc(-n2c(=O)c3ccccc3n(CC(=O)OCc3ccccc3)c2=O)cc1OC	-1%	-1%	nt	2%	-5%	-1%
Cc1cc(C)n2ncc(S(=O)(=O)c3ccccc3)c2n1	-1%	-4%	nt	1%	-10%	-9%
Cc1cc(C)c2c(=O)n(CC(=O)N3CCC(Cc4ccccc4)CC3)sc2n1	-1%	13µM*	55	1%	-22%	11µM*
Cc1nn(C)c(C)c1/C=N/NC(=O)CCn1cc([N+](=O)[O-])cn1	1%	4%	-1	0%	8%	2%
COc1cc(C(=O)Nc2ccc3c(c2)N(C(=O)CCN(C)C)c2ccccc2CC3)cc(OC)c1OC	4%	-12%	nt	-2%	-10%	-2%
Cc1sc2ncn(CC(=O)NCc3ccccn3)c(=O)c2c1S(=O)(=O)N1CCOCC1	-4%	3%	-100*	-3%	-1%	4%
